Consider 7 molecules from PubChem BioAssay AID651551 (Sanford-Burnham Center for Chemical Genomics, 2012).

The structures appear in SMILES notation.

The test can be described thus: GAPDH versus PEG-3 reporter suppression – cell-based, luminescence, counter-screen for PEG-3 promoter inhibitor project, SAR follow-up (AID 651551). As to conditions: HeLa PEG-Prom / GAPDH luciferase reporter, 6 or 24 h, run 2, 6 h; at 99 µM (top of the series).
The molecule `COc1ccc(-n2nc(C(=O)NCC(=O)Nc3ccc(OC)c(OC)c3)c3ccccc3c2=O)cc1` came in with an inhibition % (higher = more inhibition) of 55.7%.
To `Cc1nc(NC(=O)c2ccccc2)sc1-c1csc(Nc2ccccc2)n1` belongs 74.5%; to `CCCn1nc(C(=O)Nc2nc3ccccc3s2)c2ccccc2c1=O`, 12.5%.
On to `CCCn1nc(C(=O)Nc2nc(-c3ccccn3)cs2)c2ccccc2c1=O`, for which the inhibition % (higher = more inhibition) worked out at 64.7%.
For the molecule `Cc1ccc(Cl)cc1Nc1nc(-c2sc(NC(=O)c3ccco3)nc2C)cs1`, the inhibition % (higher = more inhibition) was 71%.
Molecule `CCn1cc(C(=O)NCc2ccco2)c(=O)c2cc(S(=O)(=O)N3CCCC3)ccc21` had an inhibition % (higher = more inhibition) of 42.1%.
Take `CCn1nc(C(=O)Nc2nc(-c3ccccn3)cs2)c2ccccc2c1=O`: the inhibition % (higher = more inhibition) was determined as 72.7%.
